# Article PMC7862700, “An all-to-all approach to the identification of sequence-specific readers for epigenetic DNA modifications on cytosine”
# Tests used:
# Experiment in all cases: DAPPL (digital affinity profiling via proximity ligation, sequencing); 10 mM Tris-HCl pH 7.5, 50 mM NaCl, 1 mM DTT, 4% glycerol, room temperature, 30 min; GST-TFs on glutathione beads, 16-mer random dsDNA library, 0.1% formaldehyde crosslink after washing; high values mean tight binding
# FLI1 = biological target: T1, FLI1 (Homo sapiens, UniProt Q01543 1-452); conditions: protein: recombinant; tags: N-terminal GST; dsDNA, one strand shown
# T1 sequence: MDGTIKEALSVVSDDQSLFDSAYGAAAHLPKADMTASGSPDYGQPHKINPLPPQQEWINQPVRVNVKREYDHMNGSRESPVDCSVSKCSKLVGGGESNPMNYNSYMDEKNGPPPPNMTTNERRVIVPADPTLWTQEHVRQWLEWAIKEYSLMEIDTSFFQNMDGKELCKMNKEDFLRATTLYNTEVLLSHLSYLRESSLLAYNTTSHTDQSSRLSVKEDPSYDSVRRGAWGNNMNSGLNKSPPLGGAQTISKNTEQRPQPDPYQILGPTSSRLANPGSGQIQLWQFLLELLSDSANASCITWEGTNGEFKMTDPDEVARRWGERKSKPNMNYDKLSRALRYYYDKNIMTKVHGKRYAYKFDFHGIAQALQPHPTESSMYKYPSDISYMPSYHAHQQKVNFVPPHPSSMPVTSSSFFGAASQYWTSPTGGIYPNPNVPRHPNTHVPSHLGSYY
# Outline: (§1)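 A tag-only sample was pooled with DNA-barcoded human transcription factors that had been expressed in yeast as GST fusions and captured on glutathione beads. The pools were incubated for 30 min at room temperature with 200 nmole of a random double-stranded 16-mer DNA library in Tris/NaCl/DTT/glycerol buffer, then washed, crosslinked with 0.1% formaldehyde, proximity-ligated (BsaI/T4 ligase, 1 h, 37 °C), PCR-amplified and sequenced on an Illumina NextSeq500. Binding signal is each hexamer's read frequency for a factor divided by its frequency for the tag-only sample.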
# ELK1 = biological target: T2, ELK1 (Homo sapiens, UniProt P19419 1-428); conditions: protein: recombinant; tags: N-terminal GST; dsDNA, one strand shown
# T2 sequence: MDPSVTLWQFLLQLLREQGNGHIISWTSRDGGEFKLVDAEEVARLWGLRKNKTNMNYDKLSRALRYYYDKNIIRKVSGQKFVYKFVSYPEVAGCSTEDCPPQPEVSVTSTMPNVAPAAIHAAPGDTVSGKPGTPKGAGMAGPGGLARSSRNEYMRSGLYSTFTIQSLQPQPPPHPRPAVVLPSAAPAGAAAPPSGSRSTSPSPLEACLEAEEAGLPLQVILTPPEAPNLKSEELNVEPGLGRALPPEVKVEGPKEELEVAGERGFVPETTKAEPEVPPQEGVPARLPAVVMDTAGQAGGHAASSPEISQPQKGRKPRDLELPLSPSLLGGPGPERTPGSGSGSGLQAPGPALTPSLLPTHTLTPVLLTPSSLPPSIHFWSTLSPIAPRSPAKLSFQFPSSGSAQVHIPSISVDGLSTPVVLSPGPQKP
# Outline: as §1
# GABPA = biological target: T3, GABPA (Homo sapiens, UniProt Q06546 1-454); conditions: protein: recombinant; tags: N-terminal GST; dsDNA, one strand shown
# T3 sequence: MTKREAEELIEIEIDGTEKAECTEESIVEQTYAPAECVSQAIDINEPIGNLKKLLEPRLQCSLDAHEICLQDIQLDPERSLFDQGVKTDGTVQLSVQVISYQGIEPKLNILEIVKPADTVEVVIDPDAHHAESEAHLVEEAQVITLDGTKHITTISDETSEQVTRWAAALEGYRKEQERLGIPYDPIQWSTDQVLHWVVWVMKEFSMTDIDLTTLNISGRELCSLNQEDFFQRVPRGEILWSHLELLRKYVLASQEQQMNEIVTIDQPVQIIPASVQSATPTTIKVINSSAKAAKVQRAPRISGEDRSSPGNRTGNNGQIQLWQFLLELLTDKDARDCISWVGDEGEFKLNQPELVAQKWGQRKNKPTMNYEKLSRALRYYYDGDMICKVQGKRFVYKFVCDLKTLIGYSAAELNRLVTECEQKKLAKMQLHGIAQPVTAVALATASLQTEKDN
# Outline: as §1
# ERG = biological target: T4, ERG (Homo sapiens, UniProt P11308 1-479); conditions: protein: recombinant; tags: N-terminal GST; dsDNA, one strand shown
# T4 sequence: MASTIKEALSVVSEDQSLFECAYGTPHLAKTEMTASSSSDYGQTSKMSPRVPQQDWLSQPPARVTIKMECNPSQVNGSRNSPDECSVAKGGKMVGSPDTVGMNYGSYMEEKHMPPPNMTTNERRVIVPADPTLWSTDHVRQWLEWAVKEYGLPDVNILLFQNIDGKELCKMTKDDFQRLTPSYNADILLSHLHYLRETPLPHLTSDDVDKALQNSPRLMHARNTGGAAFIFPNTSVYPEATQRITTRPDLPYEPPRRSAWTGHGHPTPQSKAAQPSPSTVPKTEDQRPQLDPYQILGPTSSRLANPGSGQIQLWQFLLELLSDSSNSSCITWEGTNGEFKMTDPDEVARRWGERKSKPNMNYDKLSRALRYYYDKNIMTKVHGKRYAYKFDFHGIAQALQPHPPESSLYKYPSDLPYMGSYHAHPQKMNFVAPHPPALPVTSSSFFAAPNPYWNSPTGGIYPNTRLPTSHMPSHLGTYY
# Outline: as §1
# ELF1 = ELF1 (Homo sapiens, UniProt P32519 1-619); conditions: protein: recombinant; tags: N-terminal GST; dsDNA, one strand shown
# ELF1, sequence (P32519 whole entry): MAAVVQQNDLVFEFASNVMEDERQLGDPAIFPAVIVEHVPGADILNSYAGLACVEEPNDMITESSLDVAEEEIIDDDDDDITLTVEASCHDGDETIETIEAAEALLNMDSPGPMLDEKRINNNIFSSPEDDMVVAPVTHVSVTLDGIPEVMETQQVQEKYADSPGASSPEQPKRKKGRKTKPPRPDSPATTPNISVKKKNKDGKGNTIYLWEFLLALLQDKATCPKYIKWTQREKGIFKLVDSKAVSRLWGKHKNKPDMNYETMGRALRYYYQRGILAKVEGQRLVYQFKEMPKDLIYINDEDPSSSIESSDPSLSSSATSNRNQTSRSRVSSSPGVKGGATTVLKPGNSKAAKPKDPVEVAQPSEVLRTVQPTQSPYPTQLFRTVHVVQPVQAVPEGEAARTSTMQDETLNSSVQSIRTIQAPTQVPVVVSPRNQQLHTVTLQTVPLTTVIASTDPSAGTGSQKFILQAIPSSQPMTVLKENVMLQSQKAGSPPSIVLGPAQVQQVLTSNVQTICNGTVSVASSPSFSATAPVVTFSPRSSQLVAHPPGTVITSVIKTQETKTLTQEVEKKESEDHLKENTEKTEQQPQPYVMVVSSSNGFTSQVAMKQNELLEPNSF
# Outline: as §1
# EHF = biological target: T5, EHF (Homo sapiens, UniProt Q9NZC4 1-300); conditions: protein: recombinant; tags: N-terminal GST; dsDNA, one strand shown
# T5 sequence: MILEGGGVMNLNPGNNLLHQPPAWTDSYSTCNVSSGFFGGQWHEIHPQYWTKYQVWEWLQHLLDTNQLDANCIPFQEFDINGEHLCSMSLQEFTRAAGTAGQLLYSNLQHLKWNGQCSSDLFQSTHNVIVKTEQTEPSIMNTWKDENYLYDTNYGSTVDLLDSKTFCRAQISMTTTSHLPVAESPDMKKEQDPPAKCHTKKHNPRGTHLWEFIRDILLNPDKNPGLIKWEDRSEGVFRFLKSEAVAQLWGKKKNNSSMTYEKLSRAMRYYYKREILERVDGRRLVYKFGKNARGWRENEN
# Outline: as §1
# SPI1 = SPI1 (Homo sapiens, UniProt P17947 1-270); conditions: protein: recombinant; tags: N-terminal GST; dsDNA, one strand shown
# Outline: as §1
# SPIB = SPIB (Homo sapiens, UniProt Q01892 1-262); conditions: protein: recombinant; tags: N-terminal GST; dsDNA, one strand shown
# SPIB, sequence (Q01892 whole entry): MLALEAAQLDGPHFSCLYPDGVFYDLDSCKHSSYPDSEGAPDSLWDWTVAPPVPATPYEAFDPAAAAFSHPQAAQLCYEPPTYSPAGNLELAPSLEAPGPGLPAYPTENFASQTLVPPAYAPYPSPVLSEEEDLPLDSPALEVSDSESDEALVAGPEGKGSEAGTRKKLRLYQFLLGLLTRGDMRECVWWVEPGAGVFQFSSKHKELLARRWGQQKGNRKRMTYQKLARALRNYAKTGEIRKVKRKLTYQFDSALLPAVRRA
# Outline: as §1
# ELK3 = biological target: T6, ELK3 (Homo sapiens, UniProt P41970 1-407); conditions: protein: recombinant; tags: N-terminal GST; dsDNA, one strand shown
# T6 sequence: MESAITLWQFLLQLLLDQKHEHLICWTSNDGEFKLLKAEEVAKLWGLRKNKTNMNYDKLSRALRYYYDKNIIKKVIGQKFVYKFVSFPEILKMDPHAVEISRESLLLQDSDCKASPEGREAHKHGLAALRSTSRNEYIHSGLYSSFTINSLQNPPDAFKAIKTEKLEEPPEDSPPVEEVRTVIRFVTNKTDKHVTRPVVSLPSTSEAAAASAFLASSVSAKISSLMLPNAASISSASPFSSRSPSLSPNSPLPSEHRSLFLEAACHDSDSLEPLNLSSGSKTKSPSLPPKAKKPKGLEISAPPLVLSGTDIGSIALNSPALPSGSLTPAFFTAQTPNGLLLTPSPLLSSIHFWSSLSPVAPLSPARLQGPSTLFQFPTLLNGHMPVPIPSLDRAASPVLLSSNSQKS
# Outline: as §1
# FEV = biological target: T7, FEV (Homo sapiens, UniProt Q99581 1-238); conditions: protein: recombinant; tags: N-terminal GST; dsDNA, one strand shown
# T7 sequence: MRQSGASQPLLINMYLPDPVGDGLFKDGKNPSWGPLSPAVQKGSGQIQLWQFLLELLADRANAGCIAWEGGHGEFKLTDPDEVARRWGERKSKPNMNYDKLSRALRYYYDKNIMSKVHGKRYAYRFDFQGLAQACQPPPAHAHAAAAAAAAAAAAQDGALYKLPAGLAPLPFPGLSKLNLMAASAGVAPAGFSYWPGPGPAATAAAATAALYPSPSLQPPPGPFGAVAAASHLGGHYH
# Outline: as §1
# ETV5 = ETV5 (Homo sapiens, UniProt P41161 1-510); conditions: protein: recombinant; tags: N-terminal GST; dsDNA, one strand shown
# ETV5, sequence (P41161 whole entry): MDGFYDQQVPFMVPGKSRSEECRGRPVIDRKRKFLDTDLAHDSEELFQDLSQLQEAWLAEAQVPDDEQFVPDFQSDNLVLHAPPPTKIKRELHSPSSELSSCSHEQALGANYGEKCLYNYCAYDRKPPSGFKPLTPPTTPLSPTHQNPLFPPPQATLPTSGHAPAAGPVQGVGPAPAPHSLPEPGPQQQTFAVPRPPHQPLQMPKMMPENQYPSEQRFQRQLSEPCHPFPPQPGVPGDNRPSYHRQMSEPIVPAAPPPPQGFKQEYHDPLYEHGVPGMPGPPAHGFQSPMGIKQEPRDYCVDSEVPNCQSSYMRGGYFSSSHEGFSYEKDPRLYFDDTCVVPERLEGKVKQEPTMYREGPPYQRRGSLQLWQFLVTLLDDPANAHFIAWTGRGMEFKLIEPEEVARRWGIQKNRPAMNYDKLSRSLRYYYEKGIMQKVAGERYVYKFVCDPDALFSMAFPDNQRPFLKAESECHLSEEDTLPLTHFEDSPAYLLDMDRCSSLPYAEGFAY
# Outline: as §1
# HSF1 = HSF1 (Homo sapiens, UniProt Q00613 1-529); conditions: protein: recombinant; tags: N-terminal GST; chain copies: 3; dsDNA, one strand shown
# HSF1, sequence (Q00613 whole entry): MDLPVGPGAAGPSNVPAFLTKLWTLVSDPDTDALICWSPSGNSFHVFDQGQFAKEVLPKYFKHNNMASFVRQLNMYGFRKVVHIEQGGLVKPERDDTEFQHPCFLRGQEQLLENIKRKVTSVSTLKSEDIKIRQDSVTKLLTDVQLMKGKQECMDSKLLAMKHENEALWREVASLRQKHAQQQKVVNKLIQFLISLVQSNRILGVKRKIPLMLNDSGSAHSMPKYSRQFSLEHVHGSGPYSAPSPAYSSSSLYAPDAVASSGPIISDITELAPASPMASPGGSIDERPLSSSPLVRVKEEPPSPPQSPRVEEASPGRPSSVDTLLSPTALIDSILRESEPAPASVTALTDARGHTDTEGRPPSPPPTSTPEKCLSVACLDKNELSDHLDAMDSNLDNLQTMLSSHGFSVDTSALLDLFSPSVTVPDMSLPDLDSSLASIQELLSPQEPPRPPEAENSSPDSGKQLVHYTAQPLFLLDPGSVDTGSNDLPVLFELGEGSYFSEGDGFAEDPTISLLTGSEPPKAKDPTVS
# Outline: as §1
# SPIC = biological target: T8, SPIC (Homo sapiens, UniProt Q8N5J4 1-248); conditions: protein: recombinant; tags: N-terminal GST; dsDNA, one strand shown
# T8 sequence: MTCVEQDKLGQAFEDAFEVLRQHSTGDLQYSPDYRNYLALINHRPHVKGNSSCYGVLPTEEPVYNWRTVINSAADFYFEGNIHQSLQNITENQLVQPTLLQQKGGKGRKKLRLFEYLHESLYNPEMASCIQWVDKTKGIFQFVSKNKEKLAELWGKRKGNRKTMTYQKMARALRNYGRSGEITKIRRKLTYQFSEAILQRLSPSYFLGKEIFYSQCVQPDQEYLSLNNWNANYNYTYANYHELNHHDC
# Outline: as §1
# ELF4 = ELF4 (Homo sapiens, UniProt Q99607 1-663); conditions: protein: recombinant; tags: N-terminal GST; dsDNA, one strand shown
# ELF4, sequence (Q99607 whole entry): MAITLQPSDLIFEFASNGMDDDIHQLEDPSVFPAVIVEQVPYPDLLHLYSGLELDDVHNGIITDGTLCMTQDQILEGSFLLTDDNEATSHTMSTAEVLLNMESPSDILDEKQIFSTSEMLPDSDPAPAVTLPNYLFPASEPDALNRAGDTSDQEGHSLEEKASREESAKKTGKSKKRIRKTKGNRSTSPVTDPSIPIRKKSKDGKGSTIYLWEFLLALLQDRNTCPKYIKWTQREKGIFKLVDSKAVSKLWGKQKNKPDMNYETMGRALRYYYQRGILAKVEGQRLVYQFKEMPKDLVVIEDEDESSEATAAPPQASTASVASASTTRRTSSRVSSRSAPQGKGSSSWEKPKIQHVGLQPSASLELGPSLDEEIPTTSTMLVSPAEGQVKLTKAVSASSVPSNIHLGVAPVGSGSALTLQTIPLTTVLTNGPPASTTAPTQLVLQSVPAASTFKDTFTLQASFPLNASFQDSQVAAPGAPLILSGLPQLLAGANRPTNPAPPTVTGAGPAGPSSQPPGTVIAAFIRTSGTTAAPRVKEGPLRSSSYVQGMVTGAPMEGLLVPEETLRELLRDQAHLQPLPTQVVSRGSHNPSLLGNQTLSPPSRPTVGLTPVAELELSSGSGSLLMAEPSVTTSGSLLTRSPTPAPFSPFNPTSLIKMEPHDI
# Outline: as §1
# ELK4 = biological target: T9, ELK4 (Homo sapiens, UniProt P28324-2 1-405); conditions: protein: recombinant; tags: N-terminal GST; dsDNA, one strand shown
# T9 sequence: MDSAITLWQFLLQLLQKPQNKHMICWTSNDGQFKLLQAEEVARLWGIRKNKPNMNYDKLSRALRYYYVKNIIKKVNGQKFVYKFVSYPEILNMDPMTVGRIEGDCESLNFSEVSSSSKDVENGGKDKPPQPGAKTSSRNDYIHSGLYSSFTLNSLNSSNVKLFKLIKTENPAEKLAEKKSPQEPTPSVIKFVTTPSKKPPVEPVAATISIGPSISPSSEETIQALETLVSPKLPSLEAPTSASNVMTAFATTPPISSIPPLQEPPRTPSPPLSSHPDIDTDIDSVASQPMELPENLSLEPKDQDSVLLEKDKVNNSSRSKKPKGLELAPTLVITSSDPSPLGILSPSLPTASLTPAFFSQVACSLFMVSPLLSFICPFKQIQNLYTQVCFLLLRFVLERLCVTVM
# Outline: as §1
# ETV2 = biological target: T10, ETV2 (Homo sapiens, UniProt O00321 1-342); conditions: protein: recombinant; tags: N-terminal GST; dsDNA, one strand shown
# T10 sequence: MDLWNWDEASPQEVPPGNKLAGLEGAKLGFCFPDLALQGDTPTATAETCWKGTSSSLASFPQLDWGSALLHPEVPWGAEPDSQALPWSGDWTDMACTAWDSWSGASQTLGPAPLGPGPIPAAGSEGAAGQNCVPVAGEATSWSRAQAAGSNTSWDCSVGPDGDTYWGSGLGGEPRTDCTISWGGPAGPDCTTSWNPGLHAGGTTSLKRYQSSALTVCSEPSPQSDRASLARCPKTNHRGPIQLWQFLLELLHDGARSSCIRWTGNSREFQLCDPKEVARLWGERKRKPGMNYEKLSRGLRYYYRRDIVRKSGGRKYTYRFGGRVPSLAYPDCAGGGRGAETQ
# Outline: as §1
# ELF3 = biological target: T11, ELF3 (Homo sapiens, UniProt P78545 1-371); conditions: protein: recombinant; tags: N-terminal GST; dsDNA, one strand shown
# T11 sequence: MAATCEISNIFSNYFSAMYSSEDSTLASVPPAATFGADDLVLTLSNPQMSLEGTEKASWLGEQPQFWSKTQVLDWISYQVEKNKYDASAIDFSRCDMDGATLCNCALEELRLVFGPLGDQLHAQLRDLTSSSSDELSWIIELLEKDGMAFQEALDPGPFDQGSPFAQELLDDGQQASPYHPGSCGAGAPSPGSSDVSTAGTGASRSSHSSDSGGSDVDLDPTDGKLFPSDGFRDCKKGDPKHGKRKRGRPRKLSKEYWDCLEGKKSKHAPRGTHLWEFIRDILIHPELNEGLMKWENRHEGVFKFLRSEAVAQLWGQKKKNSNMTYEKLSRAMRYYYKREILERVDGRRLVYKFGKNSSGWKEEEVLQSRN
# Outline: as §1
# CRX = CRX (Homo sapiens, UniProt O43186 1-299); conditions: protein: recombinant; tags: N-terminal GST; dsDNA, one strand shown
# CRX, sequence (O43186 whole entry): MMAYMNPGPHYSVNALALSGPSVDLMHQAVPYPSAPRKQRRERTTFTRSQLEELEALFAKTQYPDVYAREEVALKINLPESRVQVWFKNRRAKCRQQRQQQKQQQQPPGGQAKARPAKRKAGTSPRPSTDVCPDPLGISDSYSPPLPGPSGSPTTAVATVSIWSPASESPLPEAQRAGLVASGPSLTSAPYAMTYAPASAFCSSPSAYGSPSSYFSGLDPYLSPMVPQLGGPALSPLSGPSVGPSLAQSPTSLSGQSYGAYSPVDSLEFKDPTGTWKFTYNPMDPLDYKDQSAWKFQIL
# Outline: as §1
# ETV1 = ETV1 (Homo sapiens, UniProt P50549 1-477); conditions: protein: recombinant; tags: N-terminal GST; dsDNA, one strand shown
# ETV1, sequence (P50549 whole entry): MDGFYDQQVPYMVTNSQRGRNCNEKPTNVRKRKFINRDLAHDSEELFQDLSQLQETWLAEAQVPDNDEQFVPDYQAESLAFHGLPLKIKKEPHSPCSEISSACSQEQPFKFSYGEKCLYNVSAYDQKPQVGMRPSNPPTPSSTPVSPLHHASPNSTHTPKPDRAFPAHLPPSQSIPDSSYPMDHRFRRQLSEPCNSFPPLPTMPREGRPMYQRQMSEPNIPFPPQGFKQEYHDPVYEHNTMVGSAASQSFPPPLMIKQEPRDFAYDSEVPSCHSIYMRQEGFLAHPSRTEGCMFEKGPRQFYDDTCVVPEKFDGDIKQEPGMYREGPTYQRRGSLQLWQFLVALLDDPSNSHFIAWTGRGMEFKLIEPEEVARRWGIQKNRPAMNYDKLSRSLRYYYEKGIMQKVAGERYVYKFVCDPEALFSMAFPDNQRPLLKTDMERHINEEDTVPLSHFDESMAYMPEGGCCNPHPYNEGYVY
# Outline: as §1
sequence,measurement,setting,value
ATGACC,binding signal,FLI1,"1.54 fold enrichment (6-mer frequency, TF over GST control)"
same,binding signal,ELK1,"1.58 fold enrichment (6-mer frequency, TF over GST control)"
same,binding signal,GABPA,"1.78 fold enrichment (6-mer frequency, TF over GST control)"
same,binding signal,ERG,"1.52 fold enrichment (6-mer frequency, TF over GST control)"
same,binding signal,ELF1,"1.6 fold enrichment (6-mer frequency, TF over GST control)"
same,binding signal,EHF,"1.61 fold enrichment (6-mer frequency, TF over GST control)"
same,binding signal,SPI1,"1.6 fold enrichment (6-mer frequency, TF over GST control)"
same,binding signal,SPIB,"1.45 fold enrichment (6-mer frequency, TF over GST control)"
same,binding signal,ELK3,"1.65 fold enrichment (6-mer frequency, TF over GST control)"
same,binding signal,FEV,"1.63 fold enrichment (6-mer frequency, TF over GST control)"
same,binding signal,ETV5,"1.54 fold enrichment (6-mer frequency, TF over GST control)"
same,binding signal,HSF1,"1.42 fold enrichment (6-mer frequency, TF over GST control)"
same,binding signal,SPIC,"1.38 fold enrichment (6-mer frequency, TF over GST control)"
same,binding signal,ELF4,"1.66 fold enrichment (6-mer frequency, TF over GST control)"
same,binding signal,ELK4,"1.54 fold enrichment (6-mer frequency, TF over GST control)"
same,binding signal,ETV2,"1.76 fold enrichment (6-mer frequency, TF over GST control)"
same,binding signal,ELF3,"1.63 fold enrichment (6-mer frequency, TF over GST control)"
same,binding signal,CRX,"1.31 fold enrichment (6-mer frequency, TF over GST control)"
same,binding signal,ETV1,"1.62 fold enrichment (6-mer frequency, TF over GST control)"
